A selection: hits, their analogues and other compounds. The true share with any hit is near 0.55%.
Tb PFK block = T. brucei PFK enzyme inhibition. O15648. T. brucei PFK, ADP-Glo luminescence. Potency, µM (top dose mostly 57.5 µM), for inactives: at the highest dose activity, negative = inhibition, hits mostly inhibitors. hit rate 0.17% among 330,000;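 further: 0% = uninhibited 1x PFK enzyme wells and -100% = no-enzyme wells; nearly all actives have a fitted effect of over 60% in size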
Target sequence (O15648 whole entry, looked up): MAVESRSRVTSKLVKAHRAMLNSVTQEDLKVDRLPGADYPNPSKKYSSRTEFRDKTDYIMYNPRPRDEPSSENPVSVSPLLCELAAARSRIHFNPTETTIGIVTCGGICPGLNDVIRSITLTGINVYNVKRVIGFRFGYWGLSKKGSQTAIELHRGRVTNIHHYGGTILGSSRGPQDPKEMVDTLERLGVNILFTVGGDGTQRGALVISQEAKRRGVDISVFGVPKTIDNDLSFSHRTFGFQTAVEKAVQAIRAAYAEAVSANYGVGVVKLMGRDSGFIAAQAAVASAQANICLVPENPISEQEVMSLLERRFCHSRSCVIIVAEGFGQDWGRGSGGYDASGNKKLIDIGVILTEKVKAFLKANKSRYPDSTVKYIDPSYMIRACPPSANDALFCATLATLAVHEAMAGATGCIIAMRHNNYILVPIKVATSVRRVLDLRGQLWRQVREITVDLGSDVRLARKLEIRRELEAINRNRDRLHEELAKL
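PFK 1.25 nM, F6P 0.5 mM, ATP 0.1 mM, 0.1 M TEA pH 8.0, 5 mM MgCl2, 0.01% Tween20, 0.1% BSA; 45 min RT. ADP-Glo readout. qHTS titration up to 57 uM; curves fitted, compounds curve-classed.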
S-ASM inh = inhibitors of human secretory acid sphingomyelinase. P17405. placental ASM, HMU-PC fluorogenic substrate, 60 min. Potency, µM (top dose mostly 57.5 µM), for inactives: at the highest dose activity change, negative = inhibition, hits mostly inhibitors. hit rate 0.006% among 340,000
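Fluorescence read-out (Ex 386 nm, Em 447 nm) after stopping the reaction at pH 10. Enzyme: ASM from human placenta; substrate HMU-PC0, 9 uM final; 60 min, 37 °C. Compound preincubation 10 min, ambient temperature.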
GCN5L2 inh = GCN5L2 (KAT2A) acetyltransferase inhibition; Q92830; GCN5L2 HAT assay, ThioGlo1 CoA-SH fluorescence; Potency, µM (highest dose often 58.9 µM), for the others: at the top dose activity change, negative = inhibition, most hits filed as inhibitors; hit rate 0.21% among 390,000; further: on the % scale 0 is the no-effect control and ±100 the full control effect
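GCN5L2 (20nM final) in 50mM HEPES, 0.1mM EDTA pH 7.5, 0.01% Tween-20 was preincubated 15 min at room temperature with compound, then given ThioGlo1 (50uM), H3(1-25) peptide (75uM) and acetyl-CoA (70uM); CoA-thiol fluorescence (Ex340/Em540) was read at 0 and 20 min.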
ERG-DNA inh = blocks human ERG Ets domain binding to DNA | fluorescence polarization, His-ERG Ets domain / labelled DNA | Potency, µM (doses to about 76.9 µM), for inactives: at the highest dose FP activity, negative = inhibition, usual class: inhibitors | hit rate 0.028% among 370,000; active means well fitted inhibition curve with a large enough effect in the polarisation, with a control signal flat; inconclusive means small, poorly fitted or top-dose-only effect, or effect the other way, or a change in a side signal; inactive means no such curve, though single readings can be large or run the other way; the % refers to the polarisation;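 further: polarization taken with two DNA probes labelled with fluorescein and Texas red; % of control where 0% means no effect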
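His-tagged ERG Ets domain (1 uM in the protein solution; 300mM KCl, 50mM Tris-HCl, 1mM EDTA, 1mM DTT, pH 7.5) received compound, then a probe mix of 5 nM fluorescein-DNA and 100nM Texas-615-DNA. Fluorescence polarization was read for both dyes.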
p53 reactivator = re-activators of mutant p53 | H1299 p53-A138V BP100-luciferase reporter, luminescence, 24 h | AID 504706 | Potency, µM (highest dose often 92.2 µM), without a hit: at the top dose activity change, positive = activation, most hits filed as activators | hit rate 0.063% among 320,000; further: % of control where 0% means no effect; nearly all actives have a fitted effect of over 45% in size
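H1299 (p53-null), stable ts p53-A138V + BP100-Luc; 1000 cells/well, Opti-MEM/10% FBS; cpd 4 pt, 1:5; 24 h, 37 deg C, 5% CO2; detection reagent 10 min RT; luminescence.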
A-T KAP1 phos = potential ataxia-telangiectasia treatment | Potency, µM (highest dose often 57.5 µM), for inactives: top-dose activation, actives largely listed as activators | hit rate 0.19% among 320,000 | F2112 A-T fibroblasts, KAP-1 phosphorylation AlphaLISA; neocarzinostatin DNA damage 30 min before lysis; further: % of control where 0% means no effect; nearly all actives have a fitted effect of over 45% in size
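ATM-like activity read as KAP-1 phosphorylation via AlphaLISA donor/acceptor antibody pairs after lysis and 6 hr at 25C. Cells were ATM-null patient fibroblasts (F2112, hTERT), dosed 60 min, then exposed to the DSB inducer NCS for 30 min.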
Active calls of the source: *; i = inactive; u = inconclusive; x = not tested or not shown; [ ] = remark or other dose. Unless noted, the call rests on the fitted dose curve; in most records, active means well fitted curve in the direction sought with a large enough effect; inconclusive means small, poorly fitted or top-dose-only effect, or another doubt; inactive means no such curve, though single readings can be large; an effect the other way counts as inactive or inconclusive. Potency means the concentration at half of the fitted maximal effect.

SMILES	Tb PFK block	S-ASM inh	GCN5L2 inh	ERG-DNA inh	p53 reactivator	A-T KAP1 phos
COc1ccccc1CNC(=O)COCc1cc(-c2cccs2)on1	x	x	-2.1%	-2.4%	x	x
CCCn1nc(NC(=O)C2CCCO2)c2cc3ccc(C)cc3nc21 (stereo unspecified)	0.6%	i	-3.3%	5.4%	-6.4%	25.1µM*
Oc1ccc(/C=N/Nc2ccc(C(F)(F)F)cn2)c(O)c1	-0.7%	x	u	x	11.2µM*	-11.4%
CCOC(=O)C1CCCN(c2ccc(NC(=O)c3snc4c(=O)[nH]c(C)nc34)cc2)C1 (stereo unspecified)	-4.4%	3.4%	2.51µM*	1.7%	-3.7%	-2.2%
Nc1c(S(=O)(=O)O)cc(Nc2cccc3ccccc23)c2c1C(=O)c1ccccc1C2=O	x	x	12.6µM*	x	x	x
C=C(C)Cn1c(SCC(=O)Nc2cccc(Cl)c2)nc2sc3c(c2c1=O)CCCC3	x	x	1.1%	-2.5%	x	x
O=C(NCc1ccccc1)C1CCN(S(=O)(=O)Cc2ccccc2)CC1	x	x	-4.9%	5.4%	x	x
COc1ccc(C(CNC(=O)C(Cc2ccccc2)NC(N)=O)N(C)C)cc1 (stereo unspecified)	1.0%	-1.1%	27.7%	6.4%	-4.9%	0.891µM*
Cc1oc2ccc(OCc3ccc(Br)cc3)cc2c1C(=O)O	-22.2%	-1.8%	-2.2%	12.3%	2.5%	3.55µM*
CCCC(=O)OCCNc1cc(Sc2nc3ccccc3[nH]2)c2nonc2c1[N+](=O)[O-]	21.3µM*	-13.6%	-11.1%	0.2%	-26.8%	-6.4%
COc1ccc2nc3c(cc2c1)c(NC(=O)CC(C)C)nn3CC(C)C	-0.4%	484.7%	-3.8%	3.9%	2.3%	34.2%
Cc1cccc(NC(=O)Cc2ccc(NC3=NC4CS(=O)(=O)CC4S3)cc2)c1 (stereo unspecified)	1.0%	2.4%	22.4µM*	-3.4%	x	-3.7%
COC(=O)N1C(=O)[C@](c2ccccc2)(C2CCCCC2)N1C(=O)OC	0.2%	6.3%	1.4%	11.6%	x	15.9%
COC(=O)CC1Oc2ccc(Cl)cc2-n2cc(-c3ccc(F)cc3)nc21 (stereo unspecified)	x	x	-1.5%	u	x	x
O=C(/C=C/c1ccc2c(c1)OCO2)c1ccccn1	-13.7%	8.1%	-9.1%	24.5%	31.6µM*	4.2%
Cc1ccc2nc(-c3ccc(NC(=O)COC(=O)c4ccc([N+](=O)[O-])o4)cc3)sc2c1	8.4%	31.5%	0.0%	-6.4%	3.16µM*	-0.2%
Cc1cccnc1NC(=O)c1ccc([N+](=O)[O-])o1	1.5%	22.2%	-4.2%	-0.2%	11.2µM*	5.0%
COc1ccccc1/C=C/c1ccc2cccc(O)c2n1	3.6%	9.0%	-1.7%	-0.4%	u	15.5%
O=C1C(NS(=O)(=O)c2cccs2)=C(N2CCOCC2)C(=O)c2ccccc21	-3.5%	-0.4%	-2.1%	-2.5%	3.6%	7.08µM*
Cc1ccccc1C(=O)Nc1nnc(CC(=O)N/N=C/c2ccco2)s1	8.2%	4.6%	-6.3%	7.2%	1.9%	15.8µM*
Cc1cc(C)n(-c2nnc(Nc3ccc(C)c(Cl)c3)c3ccccc23)n1	x	x	-19.2%	-0.8%	x	x
CC(C)N1C(=O)/C(=C\c2nc3ccccc3c(=O)[nH]2)c2ccccc21	u	31.6µM*	-6.3%	3.7%	-0.4%	16.0%
O=C1C=C(Nc2ccccc2)c2ccccc2C1=O	-3.7%	-1.9%	-4.7%	5.9%	-10.3%	35.5µM*
N#Cc1nc(COc2ccccc2F)oc1NCc1ccc(F)cc1	4.4%	-0.2%	-14.7%	-8.0%	18.4%	31.6µM*

Bioassay records deposited in PubChem BioAssay by National Center for Advancing Translational Sciences (NCATS).
